# Bioassay records as filed in PubChem.
# M18AAP inhibitor: PfM18AAP enzyme inhibition; inhibition, % at 7.35 µM; 290,000 compounds, 1.2% hits; recombinant PfM18AAP, H-Glu-NHMec fluorogenic cleavage;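 active means inhibition above the campaign mean inhibition over all tested compounds plus 3 SD, cut at about 28% in these data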;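 further: 0% = plate median of test compound wells and 100% = 2 mM ZnCl2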
# PHOSPHO1 inh: blocks human PHOSPHO1 phosphatase activity; Q8TCT1; recombinant PHOSPHO1, absorbance phosphatase assay; inhibition, % at 13.3 µM; 290,000 compounds, 1.1% hits; AID 1565; in the data active means inhibition above about 60%
# ALR H2O2 inh: human ALR oxidase inhibition via reduced H2O2 | purified ALR, DTT oxidation, H2O2 HRP-luminol luminescence | inhibition, % (no concentration beside the values) | 290,000 compounds, 3.8% hits | AID 485317;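 active means mean replicate inhibition above about 79%, with every replicate also reaching it, limit read from the data; inconclusive means only one of the two criteria met; inactive means mean below limit and not every replicate reaching it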
# Target sequence (P55789 whole entry, looked up): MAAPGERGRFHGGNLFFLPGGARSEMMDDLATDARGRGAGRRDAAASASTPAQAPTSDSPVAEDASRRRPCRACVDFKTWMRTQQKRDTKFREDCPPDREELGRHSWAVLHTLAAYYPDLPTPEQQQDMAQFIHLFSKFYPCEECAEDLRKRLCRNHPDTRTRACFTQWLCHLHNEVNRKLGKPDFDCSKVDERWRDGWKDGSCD
# H9c2 protect: modulators protecting cardiomyocytes from myocardial damage. H9c2 cardiomyocytes, H2O2 injury protection, ATPLite, 2 h. protection from H2O2 cell death, % at 20 µM. AID 588492. 360,000 compounds, 0.63% hits;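 active means compounds giving at least 50% protection of heart cells from peroxide-induced death in the single-dose screen, raw or plate-pattern-corrected value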;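 further: 0% = DMSO wells with peroxide and 100% = DMSO wells without peroxide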
# PfG6PD inh: PfG6PD (Plasmodium falciparum) enzyme inhibition; AID 504690; inhibition, % at 20 µM; 350,000 compounds, 0.78% hits; PfGluPho enzyme, NADPH resazurin-diaphorase fluorescence;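 active means inhibition reaching at least a set limit at 20 µM in the primary screen, cut at about 59% in these data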;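 further: 0% = DMSO wells with substrate and 100% = DMSO wells lacking glucose-6-phosphate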
# An asterisk follows results filed as active; ? = inconclusive; . = no result given. Compounds with a hit are over-represented: about 5.6% of the library has one in this group of screens.
SMILES,M18AAP inhibitor,PHOSPHO1 inh,ALR H2O2 inh,H9c2 protect,PfG6PD inh
COc1ccc2c(c1)c(C(=O)CNc1nc(C)cs1)c(C)n2C,-1,81*,98*,6,9
CCN1C[C@@H]2[C@@H]3C(=O)N(Cc4ccccc4)C(=O)[C@@H]3[C@](C)(C1=O)N2C(=O)c1ccc(Br)cc1,.,.,.,8,2
O=C(Nc1ccc2c(c1)N(S(=O)(=O)c1cccs1)CCC2)c1c(F)cccc1F,.,.,0,1,51
OCc1ccccc1N=Cc1cccnc1,3,35,1,1,-2
Cc1c(C(c2ccccc2)c2c(C)n(C)n(-c3ccccc3)c2=O)c(=O)n(-c2ccccc2)n1C,-4,31,-31,-5,4
O=C(NNC(=O)c1cccnc1SCc1cccc([N+](=O)[O-])c1)c1ccc(F)cc1,5,0,-3,2,-19
O=C(CCN1CCC(c2ccccc2)C1)c1ccccc1 (stereo not given),3,44,10,-20,3
NC(=O)C1=C(c2ccccc2)c2ccccc2C1=O,.,.,.,55*,42
c1ccc2c(c1)-c1cccc3c1c-2cc1ccccc13,.,.,-1,.,.
CCOC(=O)c1cnn(-c2ccc(C(F)(F)F)cn2)c1N,-13,12,-14,-9,19
O=C(CN1C(=O)NC2(CCCc3ccccc32)C1=O)NC1CCCCC1 (stereo not given),.,.,2,0,-9
CCN(CC)CCn1c2c(c(SCC(=O)Nc3ccc(F)c(F)c3)nc1=O)CCC2,.,.,92*,4,-17
COc1ccc(NC(=O)CCCn2cnc3ccccc3c2=O)c(OC)c1,1,23,-15,-1,1
Oc1ccccc1/C=N/n1c(-c2ccccc2)n[nH]c1=S,26,6,98*,3,28
Cc1csc(NC(=O)Cc2coc3cc(C)c(C(C)C)cc23)n1,15,41,89*,-11,-4
Nc1scc2c(C(=O)N/N=C/c3ccc(Cl)cc3)nn(-c3ccccc3)c(=O)c12,4,101*,-1,11,56
Cc1cc(/C=C2\SC(=O)N(C)C2=O)c(C)n1-c1ccc(S(N)(=O)=O)cc1,6,-16,2,-6,7
COc1ccc(-c2cc(CNc3nc(NCc4ccccc4OC)nc4ccsc34)on2)cc1,.,.,.,-18,.
COc1cccc(C(=O)N(Cc2ccc(N(C)C)cc2)C2CCS(=O)(=O)C2)c1 (stereo not given),-5,11,88*,-12,14
O=C(NCc1ccco1)c1sc(=S)n2c1[nH]c(=O)c1ccccc12,8,54,98*,-14,27
Cc1csc(=Nc2c(C)n(C)n(-c3ccccc3)c2=O)n1Cc1ccccc1,10,12,97*,0,-9
COc1ccc(-c2oc3cc(OC(C)=O)cc(OC(C)=O)c3c(=O)c2OC)cc1,.,.,.,-3,-10
CCOCCCn1c(SCC(=O)Nc2ccc(NC(C)=O)cc2)nc2ccccc2c1=O,-3,29,-5,6,-18
COc1cc(C(=O)NNC(=O)c2cc(S(=O)(=O)N(C)C)ccc2N2CCCC2)cc(OC)c1OC,.,.,-2,7,-22
COC(=O)c1ccc2nc(-c3ccc(C)cc3)c(Cc3ccccc3OC)n2c1,.,.,.,5,.
SMILES,M18AAP inhibitor,PHOSPHO1 inh,ALR H2O2 inh,H9c2 protect,PfG6PD inh
Cc1cccc(OCc2nnc(SCC(=O)c3cccs3)n2C)c1C,-2,76*,-5,-6,13
Cc1sc(NC(=O)CSc2nc(O)cc(=O)[nH]2)nc1-c1ccccc1,3,23,99*,1,-26
CNC(=O)COc1coc(CN2CCN(c3ccccc3OC)CC2)cc1=O,-6,26,12,-1,-1
O=c1c2ccccc2nc(N/N=C/c2ccc(O)cc2)n1O,17,88*,66,-18,6
COc1ccc([C@H]2N[C@]3(CCCN(Cc4ccc(F)cc4)C3=O)[C@H]3C(=O)N(C)C(=O)[C@@H]23)cc1,.,.,.,13,-2
N#C/C(=C\c1ccc(N2CCOCC2)o1)C(=O)NCCc1ccccc1,7,20,89*,21,18
COc1ccc(NC(=O)COC(=O)c2ccc3ccccc3n2)cc1,.,.,-2,7,-9
COC(=O)C(F)(F)Sc1c(C)[nH]c2ccccc12,3,-10,99*,30,1
